# Experimental data taken from PubChem BioAssay AID651768 (National Center for Advancing Translational Sciences (NCATS), 2012).
# The campaign covered roughly 360,000 compounds. About 1,700 (0.47%) were called active. Roughly 2% stayed inconclusive and do not appear here. Shown is part of a subset that was picked to be rich in actives. A call without a number means that no potency is given here. Unmarked numbers belong to inactive results. Calls come from the whole dose curve; as a rule, active = well fitted inhibition curve with a large enough effect; inconclusive = small, poorly fitted or top-dose-only effect; inactive = no such curve, though single readings can be large or run the other way.
# Target: Bifunctional 3'-5' exonuclease/ATP-dependent helicase WRN (Homo sapiens) (UniProt Q14191)
# Sequence (Q14191 whole entry, looked up): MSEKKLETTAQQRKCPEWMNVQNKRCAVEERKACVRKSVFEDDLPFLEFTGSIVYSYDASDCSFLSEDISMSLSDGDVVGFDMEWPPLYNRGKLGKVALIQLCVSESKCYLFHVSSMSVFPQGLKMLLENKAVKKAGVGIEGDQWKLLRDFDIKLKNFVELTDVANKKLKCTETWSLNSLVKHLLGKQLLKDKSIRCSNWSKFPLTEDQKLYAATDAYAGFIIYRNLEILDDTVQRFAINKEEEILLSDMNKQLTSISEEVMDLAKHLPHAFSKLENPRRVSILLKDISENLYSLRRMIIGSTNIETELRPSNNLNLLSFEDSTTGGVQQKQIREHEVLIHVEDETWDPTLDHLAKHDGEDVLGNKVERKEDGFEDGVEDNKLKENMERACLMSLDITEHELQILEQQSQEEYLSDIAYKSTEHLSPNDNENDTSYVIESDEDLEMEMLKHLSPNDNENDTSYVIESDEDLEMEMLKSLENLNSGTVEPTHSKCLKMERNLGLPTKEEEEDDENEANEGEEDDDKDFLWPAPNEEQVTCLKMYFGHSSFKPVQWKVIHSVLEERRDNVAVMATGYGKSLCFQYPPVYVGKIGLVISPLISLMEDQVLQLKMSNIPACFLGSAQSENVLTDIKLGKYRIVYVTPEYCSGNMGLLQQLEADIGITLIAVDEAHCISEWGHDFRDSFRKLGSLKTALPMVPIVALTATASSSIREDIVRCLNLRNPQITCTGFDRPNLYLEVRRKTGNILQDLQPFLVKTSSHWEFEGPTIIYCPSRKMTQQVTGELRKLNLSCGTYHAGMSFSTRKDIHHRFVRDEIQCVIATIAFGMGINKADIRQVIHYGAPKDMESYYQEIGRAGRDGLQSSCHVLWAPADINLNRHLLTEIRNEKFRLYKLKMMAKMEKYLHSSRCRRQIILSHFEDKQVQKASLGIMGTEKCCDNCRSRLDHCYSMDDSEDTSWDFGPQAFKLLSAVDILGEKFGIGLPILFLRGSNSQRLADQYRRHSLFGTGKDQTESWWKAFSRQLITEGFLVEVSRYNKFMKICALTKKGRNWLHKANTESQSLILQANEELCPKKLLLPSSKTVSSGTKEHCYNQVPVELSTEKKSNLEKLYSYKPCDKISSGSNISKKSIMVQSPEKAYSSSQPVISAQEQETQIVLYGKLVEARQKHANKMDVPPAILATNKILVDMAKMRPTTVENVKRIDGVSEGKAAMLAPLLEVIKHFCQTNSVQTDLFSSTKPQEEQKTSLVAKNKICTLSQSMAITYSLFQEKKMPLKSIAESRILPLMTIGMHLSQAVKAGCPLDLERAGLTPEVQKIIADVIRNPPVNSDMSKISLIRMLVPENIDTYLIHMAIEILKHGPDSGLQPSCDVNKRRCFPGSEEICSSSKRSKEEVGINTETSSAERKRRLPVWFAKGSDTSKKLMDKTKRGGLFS
# Assay: qHTS for Inhibitors of WRN Helicase; note: nearly all actives have a fitted effect of over 55% in size
# Conditions: WRN helicase unwinding, fluorescent forked duplex, kinetic; series mostly up to 114 µM
# Text: Inhibition of DNA repair is proposed as a strategy for combating cancer. Synthetic lethality is an approach that exploits preexisting DNA repair deficiencies in certain tumors to develop inhibitors of DNA repair pathways that compensate for the tumor-associated DNA repair deficiency. Because helicases play critical roles in the DNA damage response and in DNA repair, particularly in actively dividing and replicating cells, characterization of synthetic lethal relationships of DNA helicases may be of value in developing improved anticancer treatment strategies; moreover, small molecules that specifically target a given DNA helicase may be useful for understanding its role in cellular nucleic acid metabolism. The goal of this project is to identify small molecule, non-covalent chemical inhibitors of the Werner syndrome (WS) helicase (WRN), which plays an important role in cell proliferation, the replication stress response, and DNA repair. […] The WRN gene product that is defective in the chromosomal instability disorder has DNA helicase and exonuclease activities and interacts with a number of nuclear proteins to maintain genomic stability. We will employ an optimized high-throughput screening assay that utilizes a fluorescence intensity modulation scheme with a fluorophore and quencher positioned near one another within a duplex deoxyoligonucleotide that contains a single forked structure. After a high-throughput screen of the ~350,000-member Molecular Libraries Small Molecule Repository (MLSMR) collection, followed by data analysis and hit selection, a panel of confirmatory, as well as secondary and ternary, assays will be employed to identify high-confidence WRN inhibitors. Structure-activity relationships will be investigated for the top candidate inhibitor series through medchem expansion. These are the results of the primary screening campaign against the MLSMR. NIH Chemical Genomics Center [NCGC] NIH Molecular Libraries Probe Centers Network [MLPCN] MLPCN Grant: MH096530 Assay Submitter (PI): Robert Brosh, National Institute of Aging
# Three muL of reagents (buffer in columns 3 and 4 as negative controls; WRN at 20 nM final concentration in columns 1 and 2 as positive controls; columns 5-48 as test reactions) will be dispensed into a 1536-well Greiner black plate via solenoid-valve based nanoliter dispensers. Compounds (23 nL each in columns 5-48) and control (23 nL each in column 2 as dose-response) will be transferred via a Kalypsys pintool equipped with a 1536-pin array. Plates will be incubated for 15 min at room temperature, and then 1 µL of substrate (100 nM forked duplex oligonucleotide and 2 mM ATP final concentrations) will be added to start reaction, and plate will be transferred into a ViewLux high-throughput CCD imager where reaction progress is measured in kinetic mode using standard red-fluorescence optics (excitation filter 525 nm, emission filter 598 nm).
# Potency is the fitted concentration of half-maximal effect.
SMILES,Potency,"activity change, negative = inhibition"
O=C1NC(=O)N(Cc2ccco2)C(=O)/C1=C\c1ccc(-c2ccc(F)cc2)o1,31.6 µM (active),
COc1ccc(-c2nc(CS(=O)CC(=O)N3CCC4(CC3)OCCO4)c(C)o2)cc1 (stereo not given),inactive,
COc1ccccc1N=C1SCCCN1C,inactive,
C=CCN1C(=O)NC(=O)/C(=C/c2ccc(OCC(=O)Nc3ccc(C)cc3)cc2)C1=O,inactive,
Clc1cccc(Cl)c1Cl,inactive,
CCCCCCCCCCCCn1ccc(=N)cc1,inactive,
CC(Cc1ccccc1)NCCC(c1ccccc1)c1ccccc1 (stereo not given),inactive,
O=C(CN1CCCC1=O)NCCc1ccccc1,inactive,
CC(=O)N1CN2CN(C(C)=O)CC(C(=O)c3ccc(Br)cc3)(C2)C1,inactive,
O=C(N/N=C/c1c(O)n(C2CC2)c(=S)[nH]c1=O)c1ccccc1,inactive,
CCCCCn1c(=O)c(C(=O)Nc2c(C)n(C)n(-c3ccccc3)c2=O)c(O)c2ccccc21,inactive,
O=c1[nH]c2ccccc2n1C1CCN(C(c2ccccc2)c2nnnn2Cc2ccccc2)CC1 (stereo not given),inactive,
O=c1c2ccccc2nc(CBr)n1-c1ccc(Cl)cc1,inactive,
CC(C)(C)c1ccc(CN2C(=O)CN=C(c3ccccc3)c3ccccc32)cc1,inactive,
O=C(Cc1ccc(Cl)cc1)NCCN1CCN(C(=O)Cc2ccc(Cl)cc2)CC1,inactive,
COc1ccc(S(=O)(=O)NCc2ccc(C(=O)N3CCC4(CC3)OCCO4)cc2)cc1,inactive,
OCC#CC[N+]1(CC#Cc2ccccc2)CCCC1,inactive,
CCOC(=O)[C@]12Cc3cc(OC)ccc3[C@H]1N(C(C)C)C(=O)c1ccccc12,inactive,
CCOc1ccc(-c2cc(C)[n+](CCN(CC)CC)c(-c3ccc(OCC)cc3)c2)cc1,inactive,
O=C1N=c2ccccc2=C/C1=C\c1c(O)[nH]c(=S)[nH]c1=O,inactive,
O=C1NC(=O)N(c2ccccc2)C(=O)/C1=C/c1ccc([N+](=O)[O-])s1,28.2 µM (active),
N#Cc1ccc(Cn2cc(C(=O)c3ccco3)c3ccccc32)cc1,inactive,
CSC1=NP(=S)(SC)N(C)c2nc3n(c21)CCC3 (stereo not given),inactive,
COc1ccc(-c2nn(CCC#N)cc2C(=O)Nc2ccc(C(C)=O)cc2)cc1,inactive,
Cc1cccc(N2C(=O)NC(=O)/C(=C\c3cnn(-c4ccccc4)c3)C2=O)c1,50.1 µM (active),

SMILES,Potency,"activity change, negative = inhibition"
O=C(O)COc1ccccc1/C=C1\C(=O)NC(=O)N(CCC2=CCCCC2)C1=O,39.8 µM (active),
COc1ccc(N2C(=O)/C(=C/c3ccco3)C(=O)NC2=S)cc1,17.8 µM (active),
CCOC(=O)[C@]12Cc3ccccc3[C@H]1N(C1CCCCC1)C(=O)c1cc(OC)ccc12,inactive,
Cc1ccc2c(c1)=C/C(=C\c1c(O)[nH]c(=O)[nH]c1=O)C(=O)N=2,39.8 µM (active),
O=C1NC(=O)N(c2ccc(F)cc2)C(=O)/C1=C/c1ccc2c(c1)CCCN2Cc1ccccc1,inactive,
CC(C)(C)[C@]1(O)C[C@@H]2OC(=O)C[C@@]23C(=O)O[C@@H]2OC(=O)[C@H](O)[C@]213,inactive,
O=C1CC(=O)N(Cc2ccccc2)C(=O)N1CCCCCCN1C(=O)CC(=O)N(Cc2ccccc2)C1=O,28.2 µM (active),
CCOP(=O)(OCC)C(NC(=O)c1ccc(C)cc1)C(Cl)(Cl)Cl (stereo not given),inactive,
CC1(C)C(c2ccccc2)=NC(c2cccnc2)=[N+]1[O-],50.1 µM (active),
COC(=O)CN(CCCl)P1(=O)OCCCN1CCCl (stereo not given),inactive,
O=c1[nH]c(O)c(C=Nc2cc(F)cc(F)c2)c(=O)[nH]1,inactive,
COc1ccc(CCn2c(O)c(C=NCCCn3ccnc3)c(=O)[nH]c2=O)cc1OC,inactive,
O=C1NC(=O)N(CCc2ccc(F)cc2)C(=O)/C1=C/C=C/c1ccccc1,inactive,
COc1ccccc1N=Nc1c(O)[nH]c(=S)[nH]c1=O,inactive,
O=c1[nH]c(=S)[nH]c(O)c1/C=C1\C=Nc2ccccc21,50.1 µM (active),
COC(=O)C[C@H]1CC[C@H]2NC[C@@H](O)COC[C@@H]2O1,inactive,
O=C(O)CCn1cc(C=C2C(=O)NC(=S)NC2=O)c(-c2cccc(Br)c2)n1,31.6 µM (active),
CCCOC(=O)C1C2c3ccccc3C(c3ccccc32)C1C(=O)O (stereo not given),inactive,
CC(=O)C1(O)CCC2C3CCC4=C(Cl)C(=O)CCC4(C)C3CCC21C (stereo not given),inactive,
C=C(C)C1(CCCC)C(=O)NC(=S)NC1=O,inactive,
COc1ccc(-n2nnnc2C(c2cccc3ccccc23)N2CCC(n3c(=O)[nH]c4ccccc43)CC2)cc1 (stereo not given),inactive,
Cc1c(C(=O)O)cccc1-n1c(C)cc(/C=C2\C(=O)NC(=O)N(c3ccc4c(c3)OCO4)C2=O)c1C,,-16.1% [at 11.6 µM]
CC(Cc1cccs1)NCc1ccc(Cl)cc1 (stereo not given),inactive,
CN(C)CC1CCCCC1OC(=O)c1ccc(Cl)c(Cl)c1 (stereo not given),inactive,
COC(=O)C1=C(c2cccc(OCc3ccccc3)c2)C[C@@H]2CC[C@H]1N2C(=O)NNCc1ccccc1,inactive,
